Experimental data reported in PubChem BioAssay AID720513 (Broad Institute, 2013).
About 480 (23%) of roughly 2,100 compounds were called active. Another 5% or so got no clear call; they are omitted.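 The calls were made as follows: active = fitted curve reaches 40% activation at or below the top valid concentration, in every replicate test; inconclusive = replicate tests disagree on the call; inactive = the rest, including activity in the opposite direction.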 The list is a sample of the results. Measured potencies and affinities stand elsewhere.

Experiment: PGC1a acetylation increase, cellular AlphaLISA – cell-based, cherry-picked samples, set 6, dose response (AID 720513);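 also: cells made to overexpress flag tagged PGC1a plus GCN5 acetyltransferase by viral infection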
Details: U2OS PGC1a acetylation AlphaLISA, overnight, 0 = neutral, -100 = inhibitor control; series mostly up to 19.5 µM; activation (acetylation increase): at the top concentration

Activation (acetylation increase), inactive:
C[C@@H]1CN([C@@H](C)CO)C(=O)CCCn2nncc2CO[C@@H]1CN(C)C(=O)NC1CCCCC1 3.28%, Cc1cc(C)c(C(=O)/C=C/c2ccc(C(C)C)cc2)c(=O)[nH]1 -29.3%, C[C@H]1CN([C@@H](C)CO)S(=O)(=O)c2ccc(C3=CCCC3)cc2O[C@H]1CN(C)Cc1cncnc1 11.6%, O=S(=O)(Nc1cc(Sc2ncn[nH]2)c(O)c2ccccc12)c1ccccc1 -96.2%, COc1ccc(NC(=O)N[C@@H]2CC[C@H](CCn3cc(-c4ccccc4F)nn3)O[C@@H]2CO)cc1 34%, O=C(Cn1ncc(Cl)c(Cl)c1=O)c1ccc2c(c1)OCCO2 -78.9%, Cc1ccc(NC(=O)Cn2ncc(Cl)c(Cl)c2=O)cc1S(=O)(=O)N1CCCCC1 -92.6%, O=C(Cn1ncc(Cl)c(Cl)c1=O)N1CCN(S(=O)(=O)c2ccc3ccccc3c2)CC1 -94.6%, O=C(Cn1ncc(Cl)c(Cl)c1=O)c1ccc(Cl)cc1 -107%, C[C@H](CO)N1C[C@H](C)[C@@H](CN(C)Cc2cccnc2)Oc2cc(C#CC3CCCCC3)ccc2S1(=O)=O -75.6%, Cc1noc(C)c1NC(=O)N(C)C[C@@H]1Oc2ccc(NS(=O)(=O)c3cn(C)cn3)cc2C(=O)N([C@@H](C)CO)C[C@@H]1C 8.74%, CN=C1c2cc3cc(OC)ccc3n2CCN1Cc1ccccc1 42.6%, Cc1cc(N2CCN(C)CC2)nc(=S)[nH]1 -14.8%, COc1cc(OC)cc(C(=O)N[C@H](C(=O)OCC(=O)NC(=O)NC(C)(C)C)C(C)C)c1 -10.6%, OC[C@H]1[C@@H](c2ccc(C#CC3CCCC3)cc2)[C@@H]2CN(CCC(F)(F)F)CCCCN12 -96.1%, N#C[C@@H]1[C@H](c2ccccc2C2=CCCCC2)[C@H](CO)N1C(=O)Cc1ccncc1 4.27% [at 21 µM], NC(=O)c1oc2ccccc2c1NC(=O)C1CC(=O)N(c2ccccc2)C1 (stereo not given) 42.6%, CN(C)C(=O)C[C@H]1CC[C@@H](NC(=O)C2CCC2)[C@H](CO)O1 -23.8%, COCCOc1ccc(C(F)(F)F)cc1NC(=O)CN1C(=O)NC2(CCCc3ccccc32)C1=O (stereo not given) -4.64%, CCOC(=O)c1[nH]c(C)c(C(=O)Nc2cc(Cl)ccc2C)c1C -1.9%, CCOC(=O)c1[nH]c2ccc(OC)cc2c1NC(=O)c1ccc2c(c1)OCO2 -3.22%, O=c1c2c(nc3c(-c4ccc(Cl)cc4)c[nH]n13)CCCC2 -8.3%, CC(C)(O)c1cc(=O)sc2nc3ccccc3n12 12.9%, O=C(NC1CCCC1)C(c1ccccc1)N(Cc1ccc(F)cc1)C(=O)c1csnn1 (stereo not given) 22.9%, O=C(NC1CCCC1)C(c1ccncc1)N(Cc1ccccc1F)C(=O)c1csnn1 (stereo not given) -10.3%, C[C@@H]1CN([C@@H](C)CO)C(=O)CCCn2cc(nn2)CO[C@H]1CN(C)C(=O)Cc1ccccc1 8.97%, CC(=O)N(C)C[C@H]1Oc2ncc(C#CCc3ccccc3)cc2C(=O)N([C@@H](C)CO)C[C@H]1C 5.97%, C[C@@H]1CN([C@H](C)CO)C(=O)c2cccc(NC(=O)Nc3cccc4ccccc34)c2O[C@H]1CN(C)S(C)(=O)=O 6.73%, CCn1c(=N)n(CC(=O)c2ccc(OC)c(OC)c2)c2ccccc21 5.92%, CC(=O)Oc1ccc(-c2csnn2)cc1 0.471%, CCCNC(=O)CN(C)C(=O)c1n[nH]c2ccccc12 18.4%, O=c1[nH]c(=O)c2[nH]c(=S)[nH]c2[nH]1 -1.47%, CC(C)c1ccc(NC(=O)c2n[nH]c(=O)c3ccccc23)cc1 1.85%, COc1ccc2nc3cc(Cl)ccc3c(Nc3cc(CN4CCCC4)c(O)c(CN4CCCC4)c3)c2n1 -57.3%, Cc1noc(C)c1NC(=O)Nc1ccc2c(c1)C(=O)N([C@H](C)CO)C[C@@H](C)[C@@H](CN(C)S(=O)(=O)c1ccc(F)cc1)OCCCC[C@@H](C)O2 34.8%, CCCCC(=O)NCCc1cc2c(OC)ccc(OC)c2[nH]c1=O 20.3%, COc1cc2[nH]c(=O)n(CCCC(=O)NCCc3ccccc3)c(=O)c2cc1OC -2.35%, COc1cccc(NC(=O)CN(C)C(=O)CNC(=O)c2ccccc2F)c1 2.56%, Cn1nnnc1SCC(=O)NCc1cccc(C(=O)O)c1 -38.1% [at 10 µM], CCCN(C)C[C@H]1Oc2cc(C#C[C@@H](C)O)ccc2S(=O)(=O)N([C@@H](C)CO)C[C@H]1C -11.5%, CCn1cc([N+](=O)[O-])c(C(=O)NCc2ccc3c(c2)OCO3)n1 -0.458%, COC(=O)c1ccccc1N(C)S(=O)(=O)c1cc2c(cc1C)OCC(=O)N2 -12.3%, Cc1ccc(CNC(=O)CCS(=O)(=O)c2cc3c(cc2Cl)NC(=O)CO3)cc1 18%, COc1ccc(C2c3c(-c4ccccc4O)n[nH]c3C(=O)N2CCc2ccc(OC)c(OC)c2)cc1 (stereo not given) 4.33%, C#CCN(C[C@@H]1[C@@H](OC(=O)NCc2ccccc2F)[C@@H](OC(=O)NCc2ccccc2F)Cn2c(=O)ccc(=O)n21)S(=O)(=O)c1ccc(C)cc1 -98.8%, COc1ccc2c(c1)c(CC(=O)OCC(N)=O)c(C)n2C(=O)c1ccc(Cl)cc1 31.9%, COc1ccc([N+](=O)[O-])c(S(=O)(=O)c2ccc(Cl)cc2)n1 -85.4%, CN(C)C(=O)C[C@H]1C[C@@H]2c3cc(NC(=O)C4CCOCC4)ccc3O[C@@H]2[C@H](CO)O1 30.3%, C[C@H](NC(=O)C[C@H]1C[C@@H]2c3cc(NC(=O)Nc4ccc(C(F)(F)F)cc4)ccc3O[C@@H]2[C@@H](CO)O1)c1ccccc1 -4.02%, N#Cc1cccc(C#N)c1NCC1CCCO1 (stereo not given) 13.6%, COCC#Cc1cnc2c(c1)C(=O)N([C@H](C)CO)C[C@@H](C)[C@@H](CN(C)C(=O)c1cccnc1)O2 4.29%, CC1=C(C(N)=O)C(c2ccccc2)n2nc(-c3ccncc3)nc2N1 (stereo not given) 36.6%, CCN(CC)C(=O)c1sc(NC(=O)c2ccncc2)c(C(=O)OC)c1C -4.98%, CC(=O)Nc1cccc(OCC(=O)Nc2ccccc2)c1 -3.78%, COc1ccc(OC)c(N(CC(=O)Nc2ccccc2)S(C)(=O)=O)c1 27.7%, CC(=O)Nc1ccc(NS(=O)(=O)c2ccc(C)cc2)cc1[N+](=O)[O-] 33.2% [at 10 µM], COc1ccc(NC(=O)CN(C)C(=O)c2cnc(Cl)c(Cl)c2)cc1 12.1%, Cc1nn(CC(=O)Nc2ccc(C(C)C)cc2)c(C)c1[N+](=O)[O-] -5.82%, COc1ccc(OC)c(CN2CCN(C(=O)c3ccc(NS(=O)(=O)c4cccc([N+](=O)[O-])c4)cc3)CC2)c1 2.19%, CC(C)Cc1nnc(NC(=O)c2cc3c(s2)CCC3)s1 5.75%, C[C@@H]1CN([C@@H](C)CO)C(=O)c2cc(NC(=O)Nc3cccc4ccccc34)ccc2O[C@@H](C)CCCCO[C@H]1CN(C)C(=O)NC1CCCCC1 22.3%, N#Cc1ccc(C(c2ccc(C#N)cc2)n2cncn2)cc1 2.17%, N#Cc1c(C#N)c(O)c2ccccc2c1O 15%, OC[C@@H]1CN(Cc2ccccc2)C[C@H](n2cnc3c(NCc4ccc(F)cc4)ncnc32)O1 0.342%, O=C(COc1ccc(Cl)cc1Cl)NCCCN1CCOCC1 8.53%, COc1cc(NS(=O)(=O)c2ccc(N)cc2)nc(OC)n1 17.8%, CN(C)S(=O)(=O)c1ccc(N2CCCC2)c(C(=O)NCc2cccc(C(F)(F)F)c2)c1 4.68%, COc1ccc(NC(=O)N[C@@H]2CC[C@H](CCn3cc(-c4ccccc4F)nn3)O[C@H]2CO)cc1 19%, COc1ccccc1C1c2c(C)nn(-c3ccccc3)c2NC(=O)C1NC(=O)c1ccccc1 (stereo not given) -23.3%, Cn1cnnc1Sc1ccc(/C=C/C(=O)c2ccc(O)cc2)cc1[N+](=O)[O-] -94.3%, O=C(Nc1ccc(F)cc1)c1ccccc1 22.9%, O=C(Nc1ccc(F)cc1)N1CCCCN2[C@H](CO)[C@H](c3ccc(C#Cc4ccccc4)cc3)[C@H]2C1 -84.6%, CC(C)NC(=O)N(C)C[C@H]1OCCCC[C@@H](C)Oc2ccc(NC(=O)CCCN(C)C)cc2C(=O)N([C@@H](C)CO)C[C@@H]1C -5%, C[C@@H]1CN([C@@H](C)CO)C(=O)CCCn2cc(nn2)CO[C@H]1CN(C)Cc1ccncc1 8.73% [at 21 µM], CCCCN(C(=O)CCC(=O)Nc1cc(C)on1)C(C(=O)NC1CCCC1)c1ccc(OC)cc1 (stereo not given) -10.7%, C#CC(=O)N(c1ccc(OC)cc1OC)C(C(=O)NC1CCCC1)c1cccs1 (stereo not given) -106%, COc1ccc(N2C(=O)CC2(/C=C/c2ccccc2OC)C(=O)NC2CCCC2)cc1 (stereo not given) 20.7%, O=C(NC1CCCCC1)C(c1ccc2ncccc2c1)N(Cc1ccc2c(c1)OCO2)C(=O)c1ccc2c(c1)OCCO2 (stereo not given) 9.19%, C#CC(=O)N(c1cccc(OC)c1)C(C(=O)NC1CCCC1)c1cccs1 (stereo not given) -104%, C#CC(=O)N(c1ccc(OC)c(OC)c1)C(C(=O)NC1CCCC1)c1cccs1 (stereo not given) -99.1%, CCCC(C(=O)NC(C)(C)C)N(Cc1ccc(F)cc1)C(=O)c1snc(C(N)=O)c1N (stereo not given) -19.4%, CC12CC(c3ccccc3O1)N(C(=O)c1ccc(Br)o1)C(=O)N2c1ccccc1 (stereo not given) -8.31%, CCCOc1ccccc1-n1sc2c(c1=S)-c1cc(OC)cc3c1N(C(=O)C3=O)C2(C)C -46.2%, COc1cccc(-c2nn(-c3ccccc3)cc2CN(C)C(C)c2ccncn2)c1 (stereo not given) 15.7%, Cc1c(NC(=O)c2ccccc2NS(=O)(=O)c2ccc(Br)cc2)c(=O)n(-c2ccccc2)n1C -8.93%, CCOC(=O)C1=C(NC(=O)c2ccc(Br)o2)Nc2ccccc2N=C1 31.5%, CCCNC(=O)N(C)C[C@H]1Oc2cc(C#CC(C)C)ccc2S(=O)(=O)N([C@@H](C)CO)C[C@H]1C 0.778%, CC(C)C#Cc1cnc2c(c1)C(=O)N([C@H](C)CO)C[C@H](C)[C@H](CN(C)C(=O)CN1CCOCC1)O2 23.2%, Cc1cc(-c2ccc(Cl)cc2)n2ncnc2n1 -15.3%, CO[C@@H]1CN(C)C(=O)c2cc(NC(C)=O)ccc2OC[C@H](C)N(C(=O)c2cccnc2)C[C@H]1C -7.97%
